Laboratory results from PubChem BioAssay.
Unmarked numbers belong to inactive results. Calls of active or inactive are those of the source.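 The calls were made as follows, unless noted: active = mean inhibition above 46.68%, the untreated control wells mean plus 3 SD; inactive = the rest.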

Experiments:
[1] = target: Nuclear receptor coactivator 3 (Homo sapiens) (UniProt Q9Y6Q9); test: NCOA3 GAL4-fusion reporter inhibition – cell-based, luminescence, quadruplicate, confirmation (AID 588792;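 active = mean inhibition over 43.08%, the solvent-only control mean plus 3 SD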;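 also: 0% = DMSO treated cells and 100% = gossypol at 36 µM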); conditions: HEK293 GAL4-SRC3 luciferase reporter, at 3.6 µM, active compounds read high
Chain of Nuclear receptor coactivator 3 (Homo sapiens) (Q9Y6Q9 whole entry, looked up, the tested form may be a part): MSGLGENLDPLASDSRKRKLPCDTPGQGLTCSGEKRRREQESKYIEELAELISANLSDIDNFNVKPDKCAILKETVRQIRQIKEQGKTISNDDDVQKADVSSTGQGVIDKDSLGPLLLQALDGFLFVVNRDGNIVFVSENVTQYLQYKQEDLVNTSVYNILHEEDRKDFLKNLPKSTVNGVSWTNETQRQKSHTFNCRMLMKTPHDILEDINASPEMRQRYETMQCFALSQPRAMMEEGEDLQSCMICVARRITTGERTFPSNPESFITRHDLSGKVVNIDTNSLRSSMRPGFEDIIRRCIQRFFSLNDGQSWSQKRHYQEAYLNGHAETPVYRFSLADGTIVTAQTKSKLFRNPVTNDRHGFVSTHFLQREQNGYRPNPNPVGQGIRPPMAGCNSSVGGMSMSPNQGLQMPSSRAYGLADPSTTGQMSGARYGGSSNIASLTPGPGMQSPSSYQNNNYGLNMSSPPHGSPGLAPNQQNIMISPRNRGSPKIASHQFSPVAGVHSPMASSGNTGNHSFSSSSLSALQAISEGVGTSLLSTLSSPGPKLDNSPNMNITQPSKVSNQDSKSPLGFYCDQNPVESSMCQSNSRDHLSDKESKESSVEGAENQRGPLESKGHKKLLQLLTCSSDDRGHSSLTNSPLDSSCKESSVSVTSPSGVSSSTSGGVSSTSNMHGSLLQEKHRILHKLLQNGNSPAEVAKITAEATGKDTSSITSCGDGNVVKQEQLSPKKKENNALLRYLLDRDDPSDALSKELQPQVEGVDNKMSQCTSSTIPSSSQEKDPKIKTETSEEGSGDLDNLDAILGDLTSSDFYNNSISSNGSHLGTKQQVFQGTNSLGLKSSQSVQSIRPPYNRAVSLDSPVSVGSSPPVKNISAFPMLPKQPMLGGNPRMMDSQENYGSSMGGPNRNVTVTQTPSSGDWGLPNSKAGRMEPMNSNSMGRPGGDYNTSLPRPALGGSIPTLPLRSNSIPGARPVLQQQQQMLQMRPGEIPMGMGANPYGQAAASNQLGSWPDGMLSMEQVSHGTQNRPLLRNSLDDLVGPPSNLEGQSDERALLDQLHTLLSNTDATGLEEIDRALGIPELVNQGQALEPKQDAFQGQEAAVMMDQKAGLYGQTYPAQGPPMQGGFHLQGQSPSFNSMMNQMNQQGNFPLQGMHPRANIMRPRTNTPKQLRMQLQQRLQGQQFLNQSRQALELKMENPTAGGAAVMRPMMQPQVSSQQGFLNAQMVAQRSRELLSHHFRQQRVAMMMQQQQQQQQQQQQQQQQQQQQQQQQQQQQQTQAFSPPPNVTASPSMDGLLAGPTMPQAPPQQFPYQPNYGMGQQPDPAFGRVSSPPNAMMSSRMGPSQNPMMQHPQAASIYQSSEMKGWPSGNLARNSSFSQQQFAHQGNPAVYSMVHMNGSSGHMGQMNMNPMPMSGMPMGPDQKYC

[2] = system: transactivating tegument protein VP16 (Human herpesvirus 1), Gal4-VP16 luciferase reporter; test: repression of VP16-driven luciferase reporter – cell-based, luminescence, high throughput, counter-screen for SRC3 inhibitor project (AID 588794; in the data active = inhibition above about 30%); conditions: mammalian cells, at 3.6 µM, active compounds read high
[3] = target: Nuclear receptor coactivator 1 (Homo sapiens) (UniProt Q15788); test: NCOA1 GAL4-fusion reporter inhibition – cell-based, luminescence, quadruplicate, confirmation (AID 588820); conditions: HEK293 GAL4-SRC1 luciferase reporter, at 3.6 µM, active compounds read high;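 also: 0% = DMSO wells and 100% = gossypol 36 µM treated wells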
Chain of Nuclear receptor coactivator 1 (Homo sapiens) (Q15788 whole entry, looked up, the tested form may be a part): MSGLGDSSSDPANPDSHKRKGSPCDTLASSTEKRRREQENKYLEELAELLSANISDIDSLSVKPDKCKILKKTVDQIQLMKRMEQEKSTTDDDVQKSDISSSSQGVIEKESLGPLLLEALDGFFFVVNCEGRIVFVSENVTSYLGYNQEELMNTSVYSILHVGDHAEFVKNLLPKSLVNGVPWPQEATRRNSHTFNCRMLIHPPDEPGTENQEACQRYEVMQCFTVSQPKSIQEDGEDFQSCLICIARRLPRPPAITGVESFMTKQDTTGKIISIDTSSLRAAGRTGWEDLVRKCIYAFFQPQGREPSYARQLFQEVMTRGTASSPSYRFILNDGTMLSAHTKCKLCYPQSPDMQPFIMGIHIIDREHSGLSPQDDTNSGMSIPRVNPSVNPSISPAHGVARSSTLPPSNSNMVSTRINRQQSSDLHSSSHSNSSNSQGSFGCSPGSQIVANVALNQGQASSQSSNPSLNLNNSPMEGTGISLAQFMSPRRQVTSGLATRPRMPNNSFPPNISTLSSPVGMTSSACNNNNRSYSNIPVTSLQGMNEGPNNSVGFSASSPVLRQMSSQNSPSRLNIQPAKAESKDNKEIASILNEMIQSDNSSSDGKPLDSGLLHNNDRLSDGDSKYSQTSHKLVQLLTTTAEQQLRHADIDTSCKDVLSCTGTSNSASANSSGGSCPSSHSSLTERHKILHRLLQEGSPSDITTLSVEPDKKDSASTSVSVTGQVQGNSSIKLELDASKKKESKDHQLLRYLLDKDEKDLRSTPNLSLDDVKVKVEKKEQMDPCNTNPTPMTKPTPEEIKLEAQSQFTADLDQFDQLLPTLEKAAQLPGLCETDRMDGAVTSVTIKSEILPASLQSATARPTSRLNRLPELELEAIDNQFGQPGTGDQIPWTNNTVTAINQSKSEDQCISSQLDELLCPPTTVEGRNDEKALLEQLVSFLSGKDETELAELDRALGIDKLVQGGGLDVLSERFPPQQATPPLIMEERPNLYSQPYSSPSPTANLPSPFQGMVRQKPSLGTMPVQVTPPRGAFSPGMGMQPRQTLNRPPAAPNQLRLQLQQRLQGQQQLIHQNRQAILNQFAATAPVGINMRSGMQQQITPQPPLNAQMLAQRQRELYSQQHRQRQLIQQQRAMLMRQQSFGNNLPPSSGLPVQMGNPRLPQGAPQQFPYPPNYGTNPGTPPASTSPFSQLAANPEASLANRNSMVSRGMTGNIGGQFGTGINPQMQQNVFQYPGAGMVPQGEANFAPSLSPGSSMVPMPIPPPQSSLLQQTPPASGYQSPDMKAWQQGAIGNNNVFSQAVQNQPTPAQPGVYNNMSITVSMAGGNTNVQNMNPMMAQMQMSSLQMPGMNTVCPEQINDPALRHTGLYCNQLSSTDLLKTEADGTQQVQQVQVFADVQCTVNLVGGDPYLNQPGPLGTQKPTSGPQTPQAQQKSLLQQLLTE

[4] = repression of VP16-driven luciferase reporter – cell-based, luminescence, high throughput, counter-screen for SRC1 inhibitor project (AID 588824; in the data active = inhibition above about 25%); conditions: cell-based VP16 transactivation luciferase luminescence; at 3.6 µM; active compounds read high

Compound	inhibition [1]	inhibition [2]	inhibition [3]	inhibition [4]
CC(C)(C)c1nnc(N/N=C/c2ccccc2O)n(N)c1=O	80.1% (active)	76.7% (active)	74.4% (active)	76.2% (active)
Fc1ccc(NC(=S)NNc2ncc(C(F)(F)F)cc2Cl)c(F)c1	4.99%	23%	15.9%	29.1% (active)
N=c1c2c(-c3ccccc3)c(-c3ccccc3)n(Cc3ccccc3)c2ncn1CCCO	12%	53.2% (active)	42.6%	51% (active)
O=C(CCSc1nc2ccccc2s1)N/N=C/c1c(O)ccc2ccccc12	20.2%	23.7%	36%	32% (active)
CC(=NNc1nc2ccccc2o1)c1cc2ccccc2cn1	88.8% (active)	86.4% (active)	80.6% (active)	86.3% (active)
O=C(/C(=C/c1ccc(Cl)cc1)c1nc2ccccc2[nH]1)c1cccs1	79.1% (active)	61.9% (active)	22.4%	49.5% (active)
CCC(=O)c1ccc(Oc2nc3c(c(=O)n(C)c(=O)n3C)n2CC)cc1	26.3%	19.6%	29.4%	20.9%
CCCN(CCC)c1nc(-c2ccccn2)nc2ccccc12	80% (active)	35.2% (active)	30.2%	29.9% (active)
CN(C)c1ccc(Nc2ncnc3ccc(Br)cc23)cc1	47.3% (active)	30.8% (active)	40.8%	20.2%
CN([C@@H](Cc1ccc(OS(=O)(=O)c2cccc3cnccc23)cc1)C(=O)N1CCN(c2ccccc2)CC1)S(=O)(=O)c1cccc2cnccc12	-2.66%	30.3% (active)	-4.42%	31.2% (active)
O=C(N/N=C/c1cc(O)ccc1Br)c1cccnc1	17.6%	37.5% (active)	19.8%	39.3% (active)
CCOC(=O)CC(=O)CSc1nccc(-c2cccnc2)n1	37.5%	15.3%	16.4%	10.1%
CC(C)CCNC(=O)C(c1ccncc1)N(Cc1cccs1)C(=O)Cn1nnc(-c2ccc(F)cc2)n1 (configuration not stated)	66.2% (active)	54.1% (active)	46.3%	52.2% (active)
Cc1cc(=O)[nH]c(N/N=C/c2cc(C)n(CC(F)(F)F)c2C)n1	22%	60.4% (active)	43.5%	60.3% (active)
C[n+]1c2n(c3ccccc31)N=C(c1ccc(Br)cc1)CS2	15.5%	24.7%	-14.8%	30.4% (active)
CCCc1c(C)nc2ccccc2c1SCCC#N	29.6%	29%	39.6%	25.5% (active)
COc1cccc(/C=N/NC(=O)C(=O)Nc2ccccc2OC(F)(F)C(F)F)c1O	36.3%	38% (active)	33.3%	23.4%
COc1cccc2nc3c(C(=O)NCCN(C)C)cccc3cc12	35.9%	39.9% (active)	46.5%	32.7% (active)
O=C(Nc1ccc([N+](=O)[O-])cc1)Nc1ccc(OC(F)F)c(Cl)c1	22.9%	32.5% (active)	10.3%	39.7% (active)
O=C(NCc1ccccc1)c1csc(-c2cccnc2)n1	54.8% (active)	30.8% (active)	42.7%	37% (active)
Cc1ccc(S(=O)(=O)N2CCOCC2)cc1NC(=O)CN1CCN(c2ccc(O)cc2)CC1	12.4%	-1.58%	-6.12%	11.1%
COc1ccc(Nc2nc(N3CCCC3)nc3ccccc23)c(OC)c1	16.8%	37.1% (active)	5.96%	33.2% (active)
O=C(CCl)N1N=C(c2ccco2)CC1c1cccs1 (configuration not stated)	55.1% (active)	31.6% (active)	15.3%	21.7%
Nc1nc(/C=C/c2cccnc2)nc(-c2ccccc2O)n1	-12.6%	0.59%	-16.8%	14.2%
CCN(CC)S(=O)(=O)c1ccc(/C=C/C(=O)Nc2ccc(Br)cc2F)cc1	21.2%	40.3% (active)	16%	41.9% (active)
CSc1ncnc2c1ncn2CC(=O)C1CCC2C3CCC4=CC(=O)CCC4(C)C3CCC12C (configuration not stated)	19.5%	12.2%	-0.31%	12.1%
O=C(NC(=S)/C(=C1\CCCCCN1)[N+](=O)[O-])c1ccccc1	32.1%	9.73%	-25.3%	-33%

Compound	inhibition [1]	inhibition [2]	inhibition [3]	inhibition [4]
CCN(CC)c1ncnc2ccc(Br)cc12	48.3% (active)	31.9% (active)	45.9%	36% (active)
CC(=O)NC(c1ccccc1)c1cc(Cl)c2cccnc2c1O (configuration not stated)	29.2%	30.1% (active)	36%	27% (active)
O=C(N/N=C(\c1ccccc1)c1ccccn1)c1ccccc1Cl	35.8%	22.1%	25.9%	12.4%
Cc1ccc(S(=O)(=O)N2CCN(S(C)(=O)=O)CC2)cc1	24.1%	19.9%	-0.28%	6.89%
COCC(C)n1c(C)cc(C(=O)COC(=O)c2cc(=O)[nH]c3ccccc23)c1C (configuration not stated)	1.93%	-15.5%	-34.1%	-32.1%
COC(=O)c1ccc2nc(NC(=O)C(C)(C)C)sc2c1	-14.6%	-16.8%	-142%	-60.1%
Cc1ccc(S(=O)(=O)N2[C@@H](c3ccc(C(C)(C)C)cc3)C(C(=O)O)=CC[C@H]2c2ccc(Cl)cc2)cc1	16.6%	23.9%	28.7%	19.6%
CCOC(=O)C(=Cc1ccccc1)C(=O)c1ccccc1	21.3%	33.6% (active)	10.6%	28.7% (active)
O=C(CCCOc1ccc(Cl)cc1Cl)N/N=C/c1ccccc1O	26.1%	22.3%	29.5%	15.2%
Cc1ccc(C2NC(=O)CCC2[N+](=O)[O-])cc1 (configuration not stated)	-3.62%	-1.77%	-9.25%	-3.26%
CC(=O)NS(=O)(=O)c1ccc(NC(=O)/C=C/c2cn(-c3ccccc3)nc2-c2ccccc2)cc1	-12.7%	0.43%	1.36%	-3.92%
Cc1ccc(S(=O)(=O)NC(CC(C)C)C(=O)NCC(c2ccco2)N2CCCCC2)cc1 (configuration not stated)	27%	2.93%	32.8%	-1.82%
Cn1c(CC(=O)Nc2ccc(Cl)c(Cl)c2)nnc1SCC(=O)N1CCN(c2ccccc2)CC1	14.9%	12.5%	9.04%	9.79%
COc1ccc(NS(=O)(=O)c2ccc(NC(=O)c3ccc(N(C)S(C)(=O)=O)cc3)cc2)c(OC)c1	12.3%	37% (active)	-6.59%	36.6% (active)
COc1ccccc1N(C(=O)CCl)c1cn(C(C)=O)c2ccccc12	52.2% (active)	27%	27.2%	18.7%
Cc1ccc(NC(=O)c2cc3ccccc3oc2=O)cc1S(=O)(=O)N(C)C	82.9% (active)	78.5% (active)	67% (active)	63.7% (active)
CC(C)Cn1c(N)c(C(=O)CSc2ccc3c(c2)OCCO3)c(=O)n(C)c1=O	35.5%	56.9% (active)	46%	51.9% (active)
c1ccc2c(-c3cncc4ccccc34)cncc2c1	31.4%	32.7% (active)	36.4%	28% (active)
COc1ccc(-n2c(C)c(C(C)=O)c3cc(OC(C)=O)ccc32)cc1	77.5% (active)	55% (active)	65.2% (active)	60.4% (active)
CCC(=O)Nc1cc2nn(-c3ccc(C)cc3)nc2cc1C	-6%	-33.2%	-102%	-68%
O=C(N/N=C\c1c(O)ccc2ccccc12)c1cncc(Br)c1	83% (active)	84% (active)	77.7% (active)	80.5% (active)
O=C(N/N=C/c1ccccc1O)c1cccc(C(F)(F)F)c1	57.9% (active)	43.2% (active)	65.9% (active)	48.8% (active)
O=c1[nH]c(=O)n(C2OC(CO)C(O)C2O)cc1F (configuration not stated)	57.4% (active)	58.5% (active)	26.9%	57.2% (active)
CC(=O)c1c(C)oc2ccc(N(C(C)=O)S(=O)(=O)c3cccc4cccnc34)cc12	15.2%	21.9%	6.31%	18.4%
C#CC[N+](C)(C)CCCCCCCCCC	18.6%	23.2%	9.87%	16.1%
CC(C)(C)c1ccc(/C=C2\SC(=O)N(CCNC(=O)c3cccc(S(=O)(=O)N4CCOCC4)c3)C2=O)cc1	-11.1%	-19.8%	-58.1%	-59.9%
